# Experimental data from PubChem BioAssay AID624305 (National Center for Advancing Translational Sciences (NCATS), 2012).
# Inconclusive results are not listed. Entries that show only a call come without a potency. A number with no mark means an inactive call. Activity calls are given as the source filed them. The call rests on the fitted dose curve; in most records, active means well fitted activation curve with a large enough effect; inconclusive means small, poorly fitted or top-dose-only effect; inactive means no such curve, though single readings can be large or run the other way.
# Experiment: qHTS assay for re-activators of p53 using a Luc reporter: Hit Validation; further: nearly all actives have a fitted effect of over 75% in size
# How it was run: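 Hit confirmation with a 1:5 dilution series, at 37 deg C for 24 hrs, in H1299 cells co-expressing temperature-sensitive p53-A138V and p53-responsive luciferase. Nocodazole served as control; luminescence read after 10 min with detection reagent.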
# Potency means the concentration at half of the fitted maximal effect.
Compound,Potency,activation
Cc1ccc(C(=O)NC2CC2)cc1S(=O)(=O)N1CCOCC1,inactive,
Cc1cccc(NC(=O)c2oc3c(c2C)C(=O)CC(C)(C)C3)n1,inactive,
Cc1ccc(C(=O)N2CC(=O)Nc3ccc(F)cc3C2c2ccc(F)cc2)cc1[N+](=O)[O-] (stereo not drawn),inactive,
N=C1C(c2nc3ccccc3s2)=C(O)CN1Cc1ccccc1,14600 nM (active),
COc1ccc(CCNC(=O)/C=C/c2ccc(S(=O)(=O)N3CCOCC3)cc2)cc1,inactive,
COCC(=O)Nc1nnc(COc2ccccc2)s1,inactive,
Oc1ccccc1-c1cc(-c2ccc3c(c2)OCCO3)n[nH]1,184 nM (active),
O=C(/C=C/c1cccs1)Nc1ccc(Br)cn1,1840 nM (active),
c1ccc(-c2cn3nc(-c4ccccc4)cnc3n2)cc1,920 nM (active),
Clc1ccc(-c2nnc(SCc3ccon3)o2)c(Cl)c1,366 nM (active),
COCC(C)NC(=O)C1CC(=O)N(c2ccc(C)cc2)C1 (stereo not drawn),,-21.3% [at 9.22 µM]
Cc1ccc(-n2c(C)cc(C(=O)CSc3nnc4ccccn34)c2C)cc1,6510 nM (active),
C=CCn1c(C)cc(C(=O)CSc2nc3ccccc3o2)c1C,731 nM (active),
O=C(Nc1ccc2c(c1)CCC2)c1ccccc1,411 nM (active),
CCCCc1ccc(NC(=S)N2CCCC(CO)C2)cc1 (stereo not drawn),651 nM (active),
O=C(c1cnn(-c2ccccc2)c1)c1ccccc1O,1460 nM (active),
O=C(NC1CCCCC1)c1ccc(-c2ccccc2F)o1,3660 nM (active),
Cc1cc(NC(c2cccnc2)c2ccc3cccnc3c2O)no1 (stereo not drawn),inactive,
O=[N+]([O-])c1cc(C(F)(F)F)ccc1NCCc1c[nH]c2ccccc12,inactive,
COCc1[nH]nc2c1C(c1cccc(OC)c1)C(C#N)=C(N)O2 (stereo not drawn),inactive,
CCCN1C(=O)SC(CC(=O)Nc2ccccc2C)C1=O (stereo not drawn),,12.4% [at 9.22 µM]
O=C(/C(=N/N=C/c1ccc(O)c(O)c1)c1ccccc1)c1ccccc1,inactive,

Compound,Potency,activation
Cc1ccc(C)c(C(=O)COC(=O)c2n[nH]c3ccccc23)c1,18400 nM (active),
COc1ccc(-c2nnc(SCC(=O)/C(C#N)=C(\C)N)o2)cc1,326 nM (active),
c1ccc2nc(-c3ccc(N4CCOCC4)cc3)ccc2c1,164 nM (active),
C=CCNC(=S)N/N=C(\C)c1ccccn1,6510 nM (active),
Cc1ccc(C)n1-c1cccc(NC(=O)c2ccccc2)c1,inactive,
Cc1ccc(NC(=O)c2ccc(OC(=O)COc3ccc(Cl)c(C)c3)cc2)cc1,9200 nM (active),
NNc1nc(NCc2ccccc2)nc(N2CCOCC2)n1,inactive,
CCOC(=O)c1c(C)[nH]c(C(=O)CSc2ccccc2)c1C,517 nM (active),
NS(=O)(=O)c1ccc(CCNCc2cccnc2)cc1,inactive,
CC(C)NC(=S)N1CCN(S(C)(=O)=O)CC1,inactive,
O=C(N/N=C/c1cn(-c2ccccc2)nc1-c1cc2ccccc2o1)c1ccccc1Br,7310 nM (active),
O=C(NCCCNC1CCCCC1)c1ccc(/C=N/O)nc1,inactive,
Cc1cccc(Nc2nc(N3CCOCC3)nc(N3CCOCC3)n2)c1,inactive,
O=C(c1cccs1)c1coc2ccc(O)cc12,16400 nM (active),
COc1ccccc1NC(CC(=O)c1ccccc1)C(=O)OCC(=O)c1ccc(C)c(C)c1 (stereo not drawn),291 nM (active),
O=C(NCC(=O)N1CCN(c2ncccn2)CC1)c1ccc(F)cc1,inactive,
O=C(NNC(=O)C1CCCO1)c1ccccc1Cl (stereo not drawn),inactive,
CCc1ccc2oc(-c3ccc(N)cc3)nc2c1,92 nM (active),
O=C(Nc1nnc(-c2cccs2)o1)c1cccc(Oc2ccccc2)c1,inactive,
COc1ccccc1NS(=O)(=O)c1ccc(C(=O)Nc2ncccc2O)cc1,inactive,
COc1ccc2[nH]c(=O)c3c(c2c1)OC(C)(C)C=C3,inactive,
Nc1nc2ccc(N3CCOCC3)cc2s1,inactive,

Compound,Potency,activation
COCCCN=C(c1ccco1)n1c(=S)nc(-c2ccco2)n(CCCOC)c1=S,inactive,
Cc1ccc(NC(=O)CCN2C(=O)c3cccc([N+](=O)[O-])c3C2=O)c(Br)c1,inactive,
Cc1ccc(C(=O)c2cc([N+](=O)[O-])ccc2N2CCCCC2)cc1C,inactive,
CCc1ccc(N=c2c([N+](=O)[O-])nn(-c3ccccc3)n2O)cc1,9200 nM (active),
O=C(N/N=C/c1ccccc1O)C1CC(=O)N(c2ccc(Cl)cc2)C1 (stereo not drawn),inactive,
Cc1sc(NC(=O)c2ccc(Cl)s2)c(C(N)=O)c1C,4110 nM (active),
O=C(Cc1ccccc1)Nc1ccc(NC(=O)c2cccnc2)cc1,inactive,
Cc1ccc2nc(-c3ccc(NC(=O)COC(=O)c4cncc(Br)c4)cc3)sc2c1,146 nM (active),
CCCCn1c(O)c(N=Nc2ccccc2O)c2ccccc21,inactive,
C/C(=N\NC(=S)NC1CCCCC1)c1ccccc1,inactive,
O=C(Nc1ccc(Cl)cn1)C1CCN(c2ncnc3c2nc2n3CCCCC2)CC1,inactive,
COc1ccc(CCC(=O)Nc2ccc(-c3noc(-c4ccc(OC)c(OC)c4)n3)cc2)cc1,inactive,
Cc1ccccc1S(=O)(=O)Nc1nc2ccccc2nc1N1CCc2ccccc2C1,inactive,
c1cnc2c(OCc3nc4ccccc4[nH]3)cccc2c1,6510 nM (active),
Cc1ccc2nc(-c3ccc(NC(=O)COC(=O)c4ccc(Br)o4)cc3)sc2c1,51.7 nM (active),
CC1CCC(NC(=O)C2CCN(C(=O)Nc3ccccc3)CC2)CC1 (stereo not drawn),inactive,
CCOC(=O)c1sc(NC(=S)NC(=O)c2ccco2)nc1C,inactive,
Cc1cc(Br)c(S(=O)(=O)NCCN2CCOCC2)cc1C,inactive,
COc1ccc(/C(N)=N/OC(=O)c2cccs2)cc1,5170 nM (active),
Cc1cc(C)c2nc(NNC(=O)c3ccc(S(=O)(=O)N4CCCC(C)C4)cc3)sc2c1 (stereo not drawn),inactive,
CCOc1ccc(OCc2cccc(C(=O)N3CCCC3)c2)cc1,517 nM (active),
Cc1ccc2nc(-c3ccc(NC(=O)CN4C(=O)c5ccccc5C4=O)cc3)sc2c1,5170 nM (active),

Compound,Potency,activation
Clc1ccc(OCc2nc(-c3ccncc3)no2)c(Cl)c1,8200 nM (active),
COc1ccc([N+](=O)[O-])cc1NC(=O)C1CCCCC1C(=O)O (stereo not drawn),inactive,
COc1ccc(-c2nnc(-c3ccc(Br)o3)o2)cc1OC,inactive,
Cc1cc(Oc2ccccc2)nc(-c2ccccc2O)n1,inactive,
O=C(NCCC1=CCCCC1)c1ccc([N+](=O)[O-])cc1,2590 nM (active),
CC(/C=C/c1ccccc1)=N/O,inactive,
O=C(Nc1cccc(N=Cc2cc(Cl)cc(Br)c2O)c1)c1ccco1,inactive,
Cc1ccc(C(=O)Nc2cnc3sc(C)nn3c2=O)cc1,6510 nM (active),
CCOc1ccc(NS(=O)(=O)c2ccc(C(=O)NC3CCN(Cc4ccccc4)CC3)cc2)cc1,inactive,
Cc1ccc(NC(=O)/C=C/c2ccco2)nc1,2590 nM (active),
c1ccc(-c2cc3cc4c(cc3cn2)OCO4)cc1,11600 nM (active),
CC(C)c1ccc(NC(=O)c2snc3ccc(Cl)cc23)cc1,5800 nM (active),
COC(=O)Cc1n[nH]c(=S)[nH]c1=O,inactive,
C/C(Cn1nnc([N+](=O)[O-])n1)=N\NC(=O)c1ccc(C)cc1,inactive,
COc1ccccc1-c1cc(C(=O)Nc2cc(C)on2)no1,16400 nM (active),
O=[N+]([O-])c1ccc(NC(=S)NCCc2ccc(F)cc2)cc1,inactive,
O=C(NCCN1CCCCC1)Nc1cccc(C(F)(F)F)c1,inactive,
COc1cc(OC)cc(C(=O)NNC(=O)c2ccccn2)c1,inactive,
Cc1ccn2c(c1)nc(=S)n2C(=O)c1ccccc1,731 nM (active),
Clc1cccc(Cl)c1CSc1nnc2ccccn12,inactive,
O=C(Nc1cccnc1)c1ccc([N+](=O)[O-])s1,inactive,
N#C/C(=C/c1cccnc1)c1ccccc1,inactive,

Compound,Potency,activation
O=C(NNC(=O)c1ccc(Cl)cc1Cl)c1ccncc1,,-28.8% [at 9.22 µM]
Cc1ccc(NC(=O)C2CCCO2)cc1[N+](=O)[O-] (stereo not drawn),inactive,
Cc1nn2cc(-c3ccc(-c4ccccc4)cc3)nc2s1,184 nM (active),
CN1CCN(C(=O)c2cc3ccccc3cc2O)CC1,inactive,
Nc1cccc(-c2nc3ccc(C(=O)c4ccccc4)cc3[nH]2)c1,2060 nM (active),
CCc1ccc(NC(=O)c2cnn3ccccc23)cc1,920 nM (active),
Cc1nonc1NCn1nnc2ccccc21,,7.94% [at 9.22 µM]
O=C(COC(=O)CNC(=O)c1ccc([N+](=O)[O-])o1)Nc1ncc(C(F)(F)F)cc1Cl,inactive,
COc1ccc(N2CCN(CCCNC(=O)C3(S(=O)(=O)c4ccc(Cl)cc4)CC3)CC2)cc1,inactive,
CCc1ccc2c(CN(CC)Cc3nc4ccccc4c(=O)[nH]3)cc(=O)oc2c1,,-11.9% [at 9.22 µM]
CN(C)c1cccc(C(=O)NNC(=O)CN2C(=O)C3CC=CCC3C2=O)c1 (stereo not drawn),2310 nM (active),
N#CC(c1ccccc1)C1CCN(Cc2ccccc2)CC1 (stereo not drawn),inactive,
O=C(NC(=S)Nc1nc2ccccc2s1)c1ccco1,580 nM (active),
CC(C)C(=O)Nc1ccc(-c2nc3cccnc3o2)cc1,366 nM (active),
O=C(Nc1nc2c(s1)CCCC2)C1COc2ccccc2O1 (stereo not drawn),231 nM (active),
Cc1occc1C(=O)NN=C1C2CC3CC(C2)CC1C3,inactive,
N/C(=N\OC(=O)c1ccccc1Cl)c1ccc(Cl)cc1,9200 nM (active),
Cc1ccc(C(=O)CC(Nc2ccc(F)cc2)c2ccccc2)cc1 (stereo not drawn),inactive,
Cc1cc(CC(C)C)n(-c2nc3ccccc3c(=O)n2OCC(N)=O)n1,inactive,
O=C(COc1ccccc1Cl)Nc1ccc(Cl)cn1,20600 nM (active),
